# Assay results reported in PubChem BioAssay AID431 (Sanford-Burnham Center for Chemical Genomics, 2006).
# Out of some 63,000 compounds screened, about 1,100 (1.7%) were called active. This is one part of a sample in which actives are shown more often than they occur. Measured potencies and affinities stand elsewhere. A number with no mark means an inactive call.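 The calls were made as follows: active = compounds whose percent cytotoxicity in the single-dose primary screen, scaled between solvent and toxic-drug controls, exceeds 50; inactive = the rest.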
# Test: viability loss of HPDE-C7K cells – cell-based, fluorescence, HTS, primary screen (AID 431);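 also: 0% = DMSO solvent wells and 100% = doxorubicin-treated wells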
# Details: HPDE-C7K KRASV12 cells, Alamar Blue viability, 48 h; at 10 µM; active compounds read high
row,Structure (SMILES),cytotoxicity
1,CCOC(=O)c1cnn2c(C)cc(-c3ccc(F)cc3)nc12,-18.9%
2,CCOC(=O)c1cccc(Nc2nc(C)cc(C)n2)c1,0.1%
3,CC(C)=C(C#N)c1nc2ccccc2s1,-11.4%
4,CCCCOc1ccc(/C(O)=C2/C(=O)C(=O)N(CCCOC)C2c2ccncc2)cc1C (stereo unspecified),-8.2%
5,Cc1ccc(CN2CC34C=CC(O3)C(C(=O)NCc3ccc5c(c3)OCO5)C4C2=O)cc1 (stereo unspecified),-15.5%
6,Fc1ccccc1-c1nc(NCCCN2CCOCC2)c2ccccc2n1,11.7%
7,COc1ccccc1NC(=O)N(Cc1ccco1)Cc1cc2cccc(C)c2[nH]c1=O,-5%
8,Cc1ccc(OCCN2CCN(C(=O)CCC(=O)Nc3nnc(C(C)C)s3)CC2)cc1,14.3%
9,CCOc1cccc(OCCOCCN2CCCC2)c1,-6.3%
10,Cc1ccc(-c2n[nH]c(=O)c3ccccc23)cc1N,1.4%
11,CCCSc1nnc(Sc2nnnn2-c2ccccc2)s1,88.2% (active)
12,CC(=O)c1sc(NC(=O)C=C(C)C)nc1C,-0.4%
13,O=C(CN1C(=O)COc2ccccc21)N(Cc1cccnc1)Cc1cccc(F)c1,-1.8%
14,Nn1c(-c2cccs2)nc2sc3c(c2c1=O)CCCC3,-1.9%
15,CN=CC1=C(O)c2ccccc2C1=O,-1.7%
16,CCCCCC1CC(CC(=O)O)C(=O)O1 (stereo unspecified),-13.6%
17,CCN(CCCNC(=O)CCCn1c(=O)[nH]c2ccccc2c1=O)c1cccc(C)c1,-2.5%
18,Cc1cc(=O)[nH]c(-n2nc(C)cc2C)n1,-16%
19,Cc1nn(-c2ccccc2)c(C)c1C(=O)OCC(=O)Nc1ccc2c(c1)OCO2,-6.3%
20,CCOC(=O)C1C(C)N=C2SCC(=O)N2C1c1cccc(Br)c1 (stereo unspecified),-13%
21,Cc1[nH]c(=S)[nH]c(=O)c1Cc1ccccc1,-7.5%
22,Cc1cccc(CN2CCN(C(c3ccccc3)c3ccc(Cl)cc3)CC2)c1 (stereo unspecified),85.4% (active)
23,O=C(c1ccncc1)N1CCN(C(=O)c2ccncc2)CC1,-16.4%
24,O=C(COc1ccc(Cl)cc1)Nc1ccc2oc(-c3ccncc3)nc2c1,-3%
25,Cc1ccc(-c2cc(-c3ccccc3Cl)c(C#N)c(N)n2)o1,20.7%
26,CCC(=O)Nc1ccc(NC(=O)c2cc3ccccc3o2)cc1,-17.1%

row,Structure (SMILES),cytotoxicity
1,CCOC(=O)C(CCSC)NC(=O)CN (stereo unspecified),-9.8%
2,Cc1ccc(C)c(Cn2c(=O)n(CCC(=O)NCc3ccco3)c(=O)c3ccccc32)c1,3%
3,COc1ccccc1NC(=O)c1ccc(-c2ccccc2F)o1,-9%
4,COc1ccc(OC)c(S(=O)(=O)NCc2cccnc2)c1,-4.2%
5,O=C(Nc1cc(C(F)(F)F)ccc1N1CCOCC1)c1cccnc1,2.2%
6,O=C(Cc1cn2ccsc2n1)Nc1nc2c(s1)CN(Cc1ccccc1)CC2,-6.3%
7,CN1C(=O)CC(C(=O)Nc2ccc(F)cc2)SC1=Nc1ccc2c(c1)OCO2 (stereo unspecified),12.5%
8,O=S(=O)(Nc1cccc(-c2nc3cccnc3s2)c1)c1ccc2c(c1)OCCO2,50.4% (active)
9,CCOC(=O)c1ccccc1NC(=O)c1ccccc1SC,21.6%
10,O=C(Nc1nccs1)c1ccc(COc2ccc(F)cc2)o1,5%
11,Cc1cn([C@H]2C[C@H](N=[N+]=[N-])[C@@H](CO)O2)c(=O)[nH]c1=O,-5.9%
12,Cc1cc(C(=O)CSc2nnc(NCc3ccccc3)s2)c(C)n1C,65.2% (active)
13,CC(=O)Oc1ccc(N(C(C)=O)S(=O)(=O)c2cccs2)cc1,8.2%
14,COc1cc(NS(=O)(=O)c2ccc(NC(=O)C3CCCO3)cc2)nc(OC)n1 (stereo unspecified),-15.8%
15,O=C(O)CCN1Cc2ccccc2C1=O,-5.5%
16,CC(C)c1ccc(NC(=O)NC2CCCCC2)cc1,52.6% (active)
17,O=C(CN(C(=O)Cn1nnc(-c2cccs2)n1)c1cnc2ccccc2c1)NCC1CCCO1 (stereo unspecified),-3.6%
18,O=C(CNCCC1=CCCCC1)Nc1ccccc1N1CCCCC1,74.2% (active)
19,Cn1cc(/C=N/n2cnc3sc4c(c3c2=O)CCCC4)c2ccccc21,7.8%
20,Cc1ccc(C(=O)CC(C(=O)O)n2cccn2)cc1 (stereo unspecified),-4.8%
21,NS(=O)(=O)c1ccc(S(=O)(=O)NCCc2ccccc2)cc1,-1.8%
22,CCOC(=O)C1=C(C)N=C2SC(CC)C(=O)N2C1c1cccc(F)c1 (stereo unspecified),-16.9%
23,CC(C)OCC(O)CN (stereo unspecified),-11.2%
24,COc1ccc(-c2noc(CCC(N)=O)n2)cc1OC,7.2%
25,CC(=O)c1cccc(NC(=O)NC(C)c2ccncc2)c1 (stereo unspecified),-4.4%
26,CCN(CC)c1ccc2cc(-c3nc4ccccc4[nH]3)c(=O)oc2c1,42.2%

row,Structure (SMILES),cytotoxicity
1,COc1ccc(CCNC(=O)c2cnn3cccnc23)cc1OC,-0.5%
2,COc1ccc(Cl)cc1NC(=O)c1cccnc1,-1.6%
3,O=C(NCCCN1CCCCCC1)c1ccc(CS(=O)(=O)Cc2ccccc2F)o1,-3%
4,COc1ccc(-c2cc(C(F)(F)F)nc(SCCC(=O)NCc3ccco3)n2)cc1,-8.8%
5,Cc1ccc(-c2noc(CN(C(=O)CCN3C(=O)c4ccccc4C3=O)C(C)C)n2)cc1,-8.2%
6,CC1=CC(C)(C)N2C(=O)C3(C(C#N)=C(N)Oc4cc(O)ccc43)c3cccc1c32 (stereo unspecified),74.3% (active)
7,Cc1ccc2cc(CN(Cc3ccccc3)Cc3nnnn3C3CCCC3)c(=O)[nH]c2c1,56.3% (active)
8,Nc1c(C(=O)NC2CCCC2)sc2nc(-c3cccs3)ccc12,12.2%
9,CCOC(=O)c1[nH]c(C)c(C(=O)c2cc(F)ccc2F)c1C,70.6% (active)
10,Cc1ccc(C(=O)Nc2cccc(C(=O)NCc3ccco3)c2)cc1,66.2% (active)
11,O=C(Cc1ccc(-c2ccccc2)cc1)N1CCOCC1,-4.1%
12,COc1ccccc1-c1cn(S(=O)(=O)c2ccc(F)cc2)nc1N,2%
13,COc1ccc(C(N)=O)cc1N,-1%
14,Cc1ccc(S(=O)(=O)N(C)Cc2nc(-c3ccncc3)no2)cc1,-0.7%
15,CCOC(=O)c1ccc(N2C(=O)CC(Sc3nnc(C)s3)C2=O)cc1 (stereo unspecified),-5.1%
16,Cc1ccc(SC/C(O)=C(\C#N)c2nc3ccccc3n2C)cc1,20.5%
17,CCC(C)(C)NC(=O)C(c1cccn1C)N(C(=O)Cn1nnc2ccccc21)c1ccc(OC)cc1 (stereo unspecified),41.6%
18,CCCOc1ccc(N2C(=O)C3ON(c4ccccc4)C(c4ccc(O)c(OC)c4)C3C2=O)cc1 (stereo unspecified),81.7% (active)
19,Cc1oc2c(CN3CCOCC3)c(O)ccc2c(=O)c1-c1ccccc1,-12.9%
20,CCCSC1=N/C(=C\C=C\c2ccco2)C(=O)S1,51.9% (active)
21,CCOC(=O)c1c(C)oc2c1cc(O)c1ccccc12,14%
22,OC(CN1CCOCC1)CN(c1ccccc1)c1ccccc1 (stereo unspecified),-10.7%
23,Cc1cc(C)n(-c2nnc(C)n2/N=C/c2ccccc2OCc2ccccc2Cl)n1,43.9%
24,C=C(C)c1ccc(C(C)(C)NC(=O)NCc2ccco2)cc1,8.8%
25,Cc1ccc(C)n1-c1ncn[nH]1,1.3%
26,N#CC1=C(N)NC(SCc2ccccc2)=C(C#N)C12CCCCC2,78.5% (active)

row,Structure (SMILES),cytotoxicity
1,COC(=O)CC1Oc2ccccc2N(Cc2ccc(C)cc2)C1=O (stereo unspecified),1.3%
2,O=C(NCCc1c[nH]c2ccccc12)c1ccc(S(=O)(=O)NCc2ccco2)cc1,51.2% (active)
3,Cc1ccc(C(C)C)cc1S(=O)(=O)NCc1cccnc1,0.8%
4,CCOC(=O)c1ccc2nc(NC(=O)C(C)C)sc2c1,6.2%
5,COC(=O)c1ccc(Oc2cc(C)nc(NCc3ccccc3)n2)cc1,1.6%
6,CCOc1ccccc1Oc1ccc(C(F)(F)F)cn1,-8.8%
7,OC(COc1ccc(Cl)cc1)CN1C2=NCCCN2c2ccccc21 (stereo unspecified),6.4%
8,COc1ccccc1NC(=O)N1CCCC1C(=O)Nc1nnc(C(C)C)s1 (stereo unspecified),4.6%
9,Cc1cccc(N(C)S(=O)(=O)c2cccc3nsnc23)c1,14.4%
10,CC1(C)Cc2ccccc2-c2nc(NCCCO)n(-c3ccccc3)c(=O)c21,12.6%
11,CCOCCN1CCN(c2c(C)c(C)nc3cc(-c4cc(OC)cc(OC)c4)nn23)CC1,9.5%
12,CCC(c1nnnn1C1CCCCC1)N1CCN(C2CCCC2)CC1 (stereo unspecified),3.5%
13,CC(C)C1CC(c2csc(N)n2)CCO1 (stereo unspecified),7.1%
14,COc1cccc(CNc2nc3ccccc3n2CCN2CCCCC2)c1,-17.7%
15,O=C1OCC2=C1C(c1ccc3c(c1)OCO3)Sc1ccccc1N2 (stereo unspecified),-14.4%
16,COc1ccc(C)cc1N(CC(=O)NC1CCCC1)C(=O)CCC(=O)Nc1cc(C)on1,-5.7%
17,Cn1c(=O)c2c(nc(SCC(=O)O)n2Cc2cccc(C(F)(F)F)c2)n(C)c1=O,-7.6%
18,Cc1cc(C)c2[nH]c(=O)c(C(c3nnnn3Cc3ccc4c(c3)OCO4)N3CCC(C)CC3)cc2c1 (stereo unspecified),-17.3%
19,COc1ccc(C(C)=O)c2c(O)cccc12,12.2%
20,COc1ccc(OC)c(C2=Nn3c(nnc3-c3cc(OC)c(OC)c(OC)c3)SC2)c1,10.4%
21,c1ccc(-c2cc(-c3nc(-c4ccccn4)no3)c3ccccc3n2)cc1,60.7% (active)
22,O=C(Cc1coc2ccc3ccccc3c12)N1CCN(c2ncccn2)CC1,0.6%
23,CCN(CC)c1ccc(NC(=O)c2cc(OC)cc(OC)c2)c(C)c1,59.9% (active)
